Laboratory results reported in the supplement of paper PMC4466140.

B1: unnamed (peptide)
chain: VQPTAAPATPPRHIS
B2: unnamed (peptide)
chain: LKPPIGRPPKFPKSP

Molecular target: SpBzz1-D2
Assay: SPOT peptide array binding signal intensity (averaged, normalized) (arbitrary units (background-subtracted, floor 0; scale differs between SH3 domains)); higher = stronger binding of the SH3 domain to the peptide
Method in brief: (§1)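 Detection of bound protein relied on anti-GST antibody, an HRP anti-mouse secondary and luminol, with imaging and quantification in Genespotter. The bound protein was GST-fused SH3 domains from four yeast species, incubated at 10 μg/ml overnight at 4°C in TBS-based blocking buffer on cellulose membranes carrying synthetic 15-mer peptides with cysteines replaced by serines. Binding signal is normalized, background-subtracted spot intensity averaged over replicates, in arbitrary units that differ between domains.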

Row | Binder | SPOT peptide array binding signal intensity
1 | B1 | ≤ 0
2 | B2 | ≤ 0

Molecular target: SpCyk3
Assay: as above
Method in brief: as §1

Row | Binder | SPOT peptide array binding signal intensity
3 | B1 | ≤ 0
4 | B2 | ≤ 0

Molecular target: SpHof1
Assay: as above
Method in brief: as §1

Row | Binder | SPOT peptide array binding signal intensity
5 | B1 | 0.5
6 | B2 | 1.38

Molecular target: SpHof1-2
Assay: as above
Method in brief: as §1

Row | Binder | SPOT peptide array binding signal intensity
7 | B1 | 0.25
8 | B2 | ≤ 0

Molecular target: SpHof1-3
Assay: as above
Method in brief: as §1

Row | Binder | SPOT peptide array binding signal intensity
9 | B1 | 15
10 | B2 | 88.2

Molecular target: SpHse1
Assay: as above
Method in brief: as §1

Row | Binder | SPOT peptide array binding signal intensity
11 | B1 | ≤ 0
12 | B2 | 11.5

Molecular target: SpLsb1
Assay: as above
Method in brief: as §1

Row | Binder | SPOT peptide array binding signal intensity
13 | B1 | 2
14 | B2 | 3.75

Molecular target: SpLsb4
Assay: as above
Method in brief: as §1

Row | Binder | SPOT peptide array binding signal intensity
15 | B1 | 4010
16 | B2 | 29.5

Molecular target: SpMyo1
Assay: as above
Method in brief: as §1

Row | Binder | SPOT peptide array binding signal intensity
17 | B1 | ≤ 0
18 | B2 | 1430

Molecular target: SpNbp2
Assay: as above
Method in brief: as §1

Row | Binder | SPOT peptide array binding signal intensity
19 | B1 | ≤ 0
20 | B2 | ≤ 0

Molecular target: SpPex13
Assay: as above
Method in brief: as §1

Row | Binder | SPOT peptide array binding signal intensity
21 | B1 | ≤ 0
22 | B2 | ≤ 0

Molecular target: SpRvs167
Assay: as above
Method in brief: as §1

Row | Binder | SPOT peptide array binding signal intensity
23 | B1 | 1620
24 | B2 | 1.33

Molecular target: SpSla1-D1-D2
Assay: as above
Method in brief: as §1

Row | Binder | SPOT peptide array binding signal intensity
25 | B1 | 0.5
26 | B2 | ≤ 0

Molecular target: SpSla1-D3
Assay: as above
Method in brief: as §1

Row | Binder | SPOT peptide array binding signal intensity
27 | B1 | ≤ 0
28 | B2 | 2.5

Molecular target: AgAbp1
Assay: as above
Method in brief: as §1

Row | Binder | SPOT peptide array binding signal intensity
29 | B2 | 926

Molecular target: AgBbc1
Assay: as above
Method in brief: as §1

Row | Binder | SPOT peptide array binding signal intensity
30 | B2 | 160

Molecular target: AgBem1-D1
Assay: as above
Method in brief: as §1

Row | Binder | SPOT peptide array binding signal intensity
31 | B2 | 27

Molecular target: AgBzz1-D1
Assay: as above
Method in brief: as §1

Row | Binder | SPOT peptide array binding signal intensity
32 | B2 | 57

Molecular target: AgBzz1-D2
Assay: as above
Method in brief: as §1

Row | Binder | SPOT peptide array binding signal intensity
33 | B2 | 4

Molecular target: AgCyk3
Assay: as above
Method in brief: as §1

Row | Binder | SPOT peptide array binding signal intensity
34 | B2 | ≤ 0

Molecular target: AgFus1
Assay: as above
Method in brief: as §1

Row | Binder | SPOT peptide array binding signal intensity
35 | B2 | ≤ 0

Molecular target: AgHof1
Assay: as above
Method in brief: as §1

Row | Binder | SPOT peptide array binding signal intensity
36 | B2 | 300

Molecular target: AgHse1
Assay: as above
Method in brief: as §1

Row | Binder | SPOT peptide array binding signal intensity
37 | B2 | ≤ 0

Molecular target: AgLsb1
Assay: as above
Method in brief: as §1

Row | Binder | SPOT peptide array binding signal intensity
38 | B2 | ≤ 0

Molecular target: AgLsb4
Assay: as above
Method in brief: as §1

Row | Binder | SPOT peptide array binding signal intensity
39 | B2 | ≤ 0

Molecular target: AgMyo5
Assay: as above
Method in brief: as §1

Row | Binder | SPOT peptide array binding signal intensity
40 | B2 | 1220

Molecular target: AgNbp2
Assay: as above
Method in brief: as §1

Row | Binder | SPOT peptide array binding signal intensity
41 | B2 | ≤ 0

Molecular target: AgRvs167
Assay: as above
Method in brief: as §1

Row | Binder | SPOT peptide array binding signal intensity
42 | B2 | 0.583

Molecular target: AgSho1
Assay: as above
Method in brief: as §1

Row | Binder | SPOT peptide array binding signal intensity
43 | B2 | ≤ 0

Molecular target: AgSla1-D1-D2
Assay: as above
Method in brief: as §1

Row | Binder | SPOT peptide array binding signal intensity
44 | B2 | 21.5

Molecular target: AgSla1-D3
Assay: as above
Method in brief: as §1

Row | Binder | SPOT peptide array binding signal intensity
45 | B2 | ≤ 0

Molecular target: CaAbp1-D1
Assay: as above
Method in brief: as §1

Row | Binder | SPOT peptide array binding signal intensity
46 | B2 | 1440

Molecular target: CaAbp1-D2
Assay: as above
Method in brief: as §1

Row | Binder | SPOT peptide array binding signal intensity
47 | B2 | 2140

Molecular target: CaBbc1
Assay: as above
Method in brief: as §1

Row | Binder | SPOT peptide array binding signal intensity
48 | B2 | 1150

Molecular target: CaBem1-D1
Assay: as above
Method in brief: as §1

Row | Binder | SPOT peptide array binding signal intensity
49 | B2 | 98

Molecular target: CaBzz1-D1
Assay: as above
Method in brief: as §1

Row | Binder | SPOT peptide array binding signal intensity
50 | B2 | 239

Molecular target: CaBzz1-D2
Assay: as above
Method in brief: as §1

Row | Binder | SPOT peptide array binding signal intensity
51 | B2 | 165

Molecular target: CaCyk3
Assay: as above
Method in brief: as §1

Row | Binder | SPOT peptide array binding signal intensity
52 | B2 | 16.5

Molecular target: CaFus1
Assay: as above
Method in brief: as §1

Row | Binder | SPOT peptide array binding signal intensity
53 | B2 | 49

Molecular target: CaHof1
Assay: as above
Method in brief: as §1

Row | Binder | SPOT peptide array binding signal intensity
54 | B2 | ≤ 0

Molecular target: CaHse1
Assay: as above
Method in brief: as §1

Row | Binder | SPOT peptide array binding signal intensity
55 | B2 | 1.5

Molecular target: CaLsb1
Assay: as above
Method in brief: as §1

Row | Binder | SPOT peptide array binding signal intensity
56 | B2 | ≤ 0

Molecular target: CaLsb4
Assay: as above
Method in brief: as §1

Row | Binder | SPOT peptide array binding signal intensity
57 | B2 | 2

Molecular target: CaMyo5
Assay: as above
Method in brief: as §1

Row | Binder | SPOT peptide array binding signal intensity
58 | B2 | 45.5

Molecular target: CaNbp2
Assay: as above
Method in brief: as §1

Row | Binder | SPOT peptide array binding signal intensity
59 | B2 | ≤ 0

Molecular target: CaRvs167
Assay: as above
Method in brief: as §1

Row | Binder | SPOT peptide array binding signal intensity
60 | B2 | 0.917

Molecular target: CaRvs167-3
Assay: as above
Method in brief: as §1

Row | Binder | SPOT peptide array binding signal intensity
61 | B2 | 3.12

Molecular target: CaSho1
Assay: as above
Method in brief: as §1

Row | Binder | SPOT peptide array binding signal intensity
62 | B2 | ≤ 0

Molecular target: CaSla1-D1-D2
Assay: as above
Method in brief: as §1

Row | Binder | SPOT peptide array binding signal intensity
63 | B2 | 908

Molecular target: CaSla1-D3
Assay: as above
Method in brief: as §1

Row | Binder | SPOT peptide array binding signal intensity
64 | B2 | 3.25

Molecular target: ScAbp1
Assay: as above
Method in brief: as §1

Row | Binder | SPOT peptide array binding signal intensity
65 | B2 | 887

Molecular target: ScBbc1
Assay: as above
Method in brief: as §1

Row | Binder | SPOT peptide array binding signal intensity
66 | B2 | 7

Molecular target: ScBem1-D1
Assay: as above
Method in brief: as §1

Row | Binder | SPOT peptide array binding signal intensity
67 | B2 | ≤ 0

Molecular target: ScBzz1-D1
Assay: as above
Method in brief: as §1

Row | Binder | SPOT peptide array binding signal intensity
68 | B2 | ≤ 0

Molecular target: ScBzz1-D2
Assay: as above
Method in brief: as §1

Row | Binder | SPOT peptide array binding signal intensity
69 | B2 | ≤ 0

Molecular target: ScCyk3
Assay: as above
Method in brief: as §1

Row | Binder | SPOT peptide array binding signal intensity
70 | B2 | 0.25

Molecular target: ScFus1
Assay: as above
Method in brief: as §1

Row | Binder | SPOT peptide array binding signal intensity
71 | B2 | ≤ 0

Molecular target: ScHof1
Assay: as above
Method in brief: as §1

Row | Binder | SPOT peptide array binding signal intensity
72 | B2 | ≤ 0

Molecular target: ScHse1
Assay: as above
Method in brief: as §1

Row | Binder | SPOT peptide array binding signal intensity
73 | B2 | 19.8

Molecular target: ScLsb1
Assay: as above
Method in brief: as §1

Row | Binder | SPOT peptide array binding signal intensity
74 | B2 | 1.5

Molecular target: ScLsb2
Assay: as above
Method in brief: as §1

Row | Binder | SPOT peptide array binding signal intensity
75 | B2 | ≤ 0

Molecular target: ScLsb3
Assay: as above
Method in brief: as §1

Row | Binder | SPOT peptide array binding signal intensity
76 | B2 | 64.8

Molecular target: ScLsb4
Assay: as above
Method in brief: as §1

Row | Binder | SPOT peptide array binding signal intensity
77 | B2 | ≤ 0

Molecular target: ScMyo3
Assay: as above
Method in brief: as §1

Row | Binder | SPOT peptide array binding signal intensity
78 | B2 | 1390

Molecular target: ScMyo5
Assay: as above
Method in brief: as §1

Row | Binder | SPOT peptide array binding signal intensity
79 | B2 | 682

Molecular target: ScNbp2
Assay: as above
Method in brief: as §1

Row | Binder | SPOT peptide array binding signal intensity
80 | B2 | ≤ 0

Molecular target: ScPex13
Assay: as above
Method in brief: as §1

Row | Binder | SPOT peptide array binding signal intensity
81 | B2 | ≤ 0

Molecular target: ScRvs167
Assay: as above
Method in brief: as §1

Row | Binder | SPOT peptide array binding signal intensity
82 | B2 | ≤ 0

Molecular target: ScSho1
Assay: as above
Method in brief: as §1

Row | Binder | SPOT peptide array binding signal intensity
83 | B2 | 4.5

Molecular target: ScSla1-D1-D2
Assay: as above
Method in brief: as §1

Row | Binder | SPOT peptide array binding signal intensity
84 | B2 | 88.5

Molecular target: ScSla1-D3
Assay: as above
Method in brief: as §1

Row | Binder | SPOT peptide array binding signal intensity
85 | B2 | 13.6

Molecular target: SpAbp1-D1
Assay: as above
Method in brief: as §1

Row | Binder | SPOT peptide array binding signal intensity
86 | B2 | 455

Molecular target: SpBbc1
Assay: as above
Method in brief: as §1

Row | Binder | SPOT peptide array binding signal intensity
87 | B2 | 7.25

Molecular target: SpBzz1-D1
Assay: as above
Method in brief: as §1

Row | Binder | SPOT peptide array binding signal intensity
88 | B2 | 894
